In general, inhibition refers to the relative decrease from the control value, in per cent.

Hit rate of the full screen: of about 110,000 compounds, about 730 (0.66%) were called active. Rule as the data show it: active = inhibition above about 50%; inconclusive = no clear call, values can overlap the other calls; inactive = below that. The full list was thinned out, with actives kept by preference.

These results are taken from PubChem BioAssay AID521 (Sanford-Burnham Center for Chemical Genomics, 2006).

This assay deals with Tyrosine-protein phosphatase non-receptor type 7 (Homo sapiens) (UniProt P35236). Nature of the assay: inhibitors of human HePTP phosphatase, primary screen, biochemical, absorbance, leukemia target (AID 521).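 Also: plate controls were vehicle for no effect and reference inhibitor for full effect.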 Particulars: recombinant HePTP phosphatase activity, OD absorbance; at 20 µM; active compounds read high.
Chain of Tyrosine-protein phosphatase non-receptor type 7 (Homo sapiens) (P35236 whole entry, looked up): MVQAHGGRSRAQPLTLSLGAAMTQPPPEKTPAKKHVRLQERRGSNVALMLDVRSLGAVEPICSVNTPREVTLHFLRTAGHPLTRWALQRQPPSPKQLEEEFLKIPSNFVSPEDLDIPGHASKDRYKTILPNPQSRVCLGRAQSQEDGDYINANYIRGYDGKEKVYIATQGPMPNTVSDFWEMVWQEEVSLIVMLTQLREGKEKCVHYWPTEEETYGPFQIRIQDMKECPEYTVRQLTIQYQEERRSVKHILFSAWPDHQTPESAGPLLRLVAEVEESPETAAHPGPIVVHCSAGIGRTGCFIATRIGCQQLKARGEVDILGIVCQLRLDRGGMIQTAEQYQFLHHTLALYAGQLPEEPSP
For `O=C(N=Nc1c(O)[nH]c2ccc(F)cc12)c1ccccc1O`, the inhibition was -14.6% (inactive). As for `Cc1ccc(N(CC(O)CN2CCCC2)S(=O)(=O)c2ccccc2)cc1` (centres undefined), the figure is -3.8% (inactive). Then `CC(C)(C)c1ccc(OCC(=O)Nc2cccc(NC(=O)c3ccccc3)c2)cc1`, with -1.7% (inactive). As to `COc1cccc(C(O)c2nc3ccccc3n2C)c1` (centres undefined), the inhibition is -6.5% (inactive). As for `Cc1ccc(S(=O)(=O)N(CC(O)CN(C)C)c2cccc3ccccc23)cc1` (centres undefined), the figure is 104% (active); as for `Nn1c(NCc2ccccc2)nc2ccccc21`, -4.8% (inactive). With `CC(C)(O)C#Cc1ccc(C2C3=C(CC(C)(C)CC3=O)OC3=C2C(=O)CC(C)(C)C3)cc1`, the inhibition is 1.5% (inactive). Then `CCOc1ccccc1NC(=O)c1c(NC(=O)c2ccco2)sc2c1CCC(C)C2` (centres undefined), with 4.6% (inactive); and `CCOc1ccccc1NC(=O)c1c(NC(=O)c2cccs2)sc2c1CCC(C)C2` (centres undefined), with 74.5% (active); and `CCCCOc1c([N+](=O)[O-])cc([N+](=O)[O-])c2nsnc12`, with 10.8% (inactive). In the case of `Cc1ccc(C(=O)Nc2ccccc2C(=O)NC2CCCCCC2)cc1`, the inhibition was 2.4% (inactive).

For the compound `CN1CCN(CCCCOc2cccc3ccccc23)CC1`, the inhibition is 3.9% (inactive). As for `COc1ccc(/C=C2/SC(=S)NC2=O)cc1I`, the figure is 7.7% (inactive); as for `CCc1ccc(N2C(=O)NC(=O)/C(=C\c3cc(Cl)c(O)c(Cl)c3)C2=O)cc1`, 2.7% (inactive); as for `COc1ccc(/C=C2\SC(=Nc3ccc(F)cc3)NC2=O)cc1OC`, 25.3% (inactive).

As to `O=C1NC(=S)N/C1=C/c1ccc(-c2cccc(Br)c2)o1`, the inhibition is 3.7% (inactive). As to `COc1cc(/C=C2\SC(=S)NC2=O)cc(Br)c1OCc1c(C)no[n+]1[O-]`, the inhibition is -10.3% (inactive). As for `COc1ccc(-c2noc(-c3ccc(Br)cc3)n2)cc1`, the figure is -4.6% (inactive); as for `C/C(=C\C(=O)c1ccc(Br)cc1)Nc1ccccc1O`, -2% (inactive); as for `O=C(O)C1C2C=CC(O2)C1C(=O)Nc1nccs1` (centres undefined), 104% (active). Then `COCCCNC(=O)COc1cc(C)c(Cl)c(C)c1`, with 5.1% (inactive). Then `COc1ccc(C(=O)Nc2ccccc2C(=O)NCc2ccco2)cc1`, with 4.8% (inactive); and `CCOc1cccc(-c2cc(C(=O)N3CCCCCC3)c3ccccc3n2)c1`, with -11.5% (inactive); and `Cc1cccc(NC(=O)/C(C#N)=C/c2ccc(-c3ccccc3[N+](=O)[O-])o2)c1`, with 2.3% (inactive).

As for `Cc1ccc(-c2cc(C(=O)NCc3ccccc3)c3ccccc3n2)o1`, the inhibition is 53.4% (active). As for `CCOc1ccccc1C(=O)Nc1ccc(Cl)cc1[N+](=O)[O-]`, the figure is -5.6% (inactive). Then `CC(=O)n1nc(C)c2c1C[C@@H]1[C@H]2C1(C)C`, with 2.1% (inactive); and `COc1ccc(OC)c(N(CC(=O)Nc2cccc(Cl)c2)S(=O)(=O)c2ccc(OC)c(OC)c2)c1`, with -8.4% (inactive). As for `O=[N+]([O-])c1ccc(N2CCN(CCO)CC2)cc1NC(c1ccccc1)c1ccccc1`, the figure is -10.6% (inactive); as for `Clc1ccccc1OCCCN1CCOCC1`, -7.9% (inactive); as for `COc1cc2c(cc1C)/C(=N/OC(=O)c1ccc(OC)c([N+](=O)[O-])c1)CCC2`, -10.5% (inactive).

As to `COC(=O)c1sc(NC(=O)C(Sc2ccccc2)c2ccccc2)c(C#N)c1C` (centres undefined), the inhibition is 10.9% (inactive). Then `Cc1ccc(-c2cc(C(=O)N3CC(C)CC(C)C3)c3ccccc3n2)cc1C` (centres undefined), with -17% (inactive); and `COC(=O)CCN(C(=O)c1ccc(F)cc1)c1ccccn1`, with -21.6% (inactive). Then `CCCOc1ccccc1N/C(=N/S(=O)(=O)c1ccc(C)cc1)Nc1nc(C)cc(C)n1`, with -1.6% (inactive); and `O=C1NC(=O)N(c2cccc(Br)c2)C(=O)/C1=C/c1cccc([N+](=O)[O-])c1`, with 9.5% (inactive); and `O=C1NN(c2ccccc2)C(=O)/C1=C/c1ccc(-c2cccc(C(=O)O)c2)o1`, with 18.1% (inactive). Regarding `Cc1cccc(NC(=O)COc2cc(C)c(Cl)c(C)c2)c1C`, the inhibition was 2% (inactive).

As to `O=C1CC(N2CCN(c3ccccc3F)CC2)C(=O)N1c1cccc(Cl)c1` (centres undefined), the inhibition is 5.6% (inactive). As for `O=C(c1ccc2c(c1)OCO2)N1CCOCC1`, the figure is 104% (active). As for `O=C1C2C3CC4C2C(=O)C2(c5ccccc5)C1C3C42` (centres undefined), the figure is -6.6% (inactive). As for `COC(=O)c1ccccc1NC(=O)COc1cccc2ccccc12`, the figure is 3.5% (inactive); as for `Cc1ccc(NC(=O)c2cnn(-c3ccccc3)c2NC(=O)c2ccccc2Cl)cc1C`, 103% (active). `Cc1ccc(NC(=O)c2cc(-c3ccc(C)o3)nc3ccccc23)nc1`: the inhibition is 2.7% (inactive).

Take `COc1ccc(C2SCCN2C(=O)c2cc3ccccc3oc2=O)cc1` (centres undefined): the inhibition is -6.8% (inactive).

Consider `CCc1ccc(-n2c(C)cc(/C=C3/SC(=S)NC3=O)c2C)cc1`, for which the inhibition is 7.1% (inactive). As for `COc1ccc2ccccc2c1/C=N/NC(=O)c1cc(C)[nH]n1`, the figure is 0.2% (inactive); as for `CC1=NN(c2ccc(S(N)(=O)=O)cc2)C(=O)/C1=C\c1ccc(-c2ccc(Cl)c(C(=O)O)c2)o1`, 9.9% (inactive). For the compound `CCC(=O)Nc1sc(C(=O)N2CCCCC2)c(C)c1C#N`, the inhibition was 7.4% (inactive). Then `COc1ccc(-c2nc3ccccc3c(C(=O)Nc3ccc(C(C)=O)cc3)c2C)cc1`, with -9.2% (inactive); and `CC1(C)c2ccccc2N(CCO)C12C=Cc1cc([N+](=O)[O-])ccc1O2` (centres undefined), with 0.7% (inactive). As for `Cc1ccc(C(=O)N/C(=C\c2sccc2C)C(=O)NCC(C)C)cc1`, the figure is 8.2% (inactive); as for `CN(C)c1ccc(/C=C2\SC(=S)N(c3cccc(C(=O)O)c3)C2=O)cc1`, 104% (active). Then `O=C1c2ccccc2C(=O)c2c(NC3CCCCC3)cccc21`, with -14.5% (inactive). As for `O=C1Nc2ccccc2/C1=N\N=C\c1c(F)cccc1Cl`, the inhibition is 14% (inactive). As for `Cc1[nH]n(-c2ccccc2)c(=O)c1C(c1ccc(C(F)(F)F)cc1)c1c(C)[nH]n(-c2ccccc2)c1=O`, the figure is 104% (active). As for `CCCCOc1ccc(C(=O)NCc2ccco2)cc1`, the figure is 6% (inactive); as for `COc1ccc(C(=O)Nc2nc(C34CC5CC(CC(C5)C3)C4)c(C)s2)cc1`, -13.5% (inactive).

`Cc1ccccc1NC(=O)c1c(NC(=O)C(C)(C)C)sc2c1CCC(C)C2` (centres undefined): the inhibition is 3.9% (inactive).
